The source made the active and inactive calls.

Assay [1] can be described thus: small molecules captured by biotinylated probe aFSTL3 – biochemical, small-molecule microarray, fluorescence 635/667, stem cell growth factor project, primary screen (AID 1064).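 Note: measures binding of the biotinylated anti-FSTL3 antibody to printed compounds.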 The settings on record: higher = more signal.
The nature of assay [2]: binders from COS7 lysate, DM2A8 probe, primary screen, torsin A project, cell lysate, small-molecule microarray, fluorescence 635/667 (AID 1065). To be noted: higher = more signal, COS7 lysate expressing mutant human TOR1A.
A short description of assay [3]: small molecules captured by biotinylated probe aFGF2 – biochemical, small-molecule microarray, fluorescence 635/667, stem cell growth factor project, primary screen (AID 1067).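 Note: measures binding of biotinylated aFGF2 protein to printed compounds on slides; z-score merges feature fluorescence and signal-to-noise across triplicate slides.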 To be noted: higher = more signal.
Assay [4] is described as follows: small molecules captured by biotinylated probe aFGF10 – biochemical, small-molecule microarray, fluorescence 635/667, stem cell growth factor project, primary screen (AID 1071).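 Note: score merges 667 nm spot intensity and signal to noise from triplicate slides.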 To be noted: higher = more signal.
Assay [5] concerns the target Neurogenic locus notch homolog protein 2 (Homo sapiens) (UniProt Q04721). The assay can be described thus: small molecules binding Notch2 protein – biochemical, small-molecule microarray, 635 nm fluorescence, stem cell growth factors, primary screen (AID 1073). The settings on record: higher = more signal.
The target of assay [6] is Pro-neuregulin-1, membrane-bound isoform (Homo sapiens) (UniProt Q02297). The assay can be described thus: small molecules binding neuregulin-1 protein – biochemical, small-molecule microarray, fluorescence 635/667, psychiatric disease protein project, primary screen (AID 1075).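 Note: score combines 667 nm spot fluorescence with signal to noise.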 The settings on record: NRG1 binding, 635 nm fluorescence, higher = more signal.
Pro-neuregulin-1, membrane-bound isoform (Homo sapiens), sequence (Q02297 whole entry, looked up, the tested form may be a part, canonical isoform): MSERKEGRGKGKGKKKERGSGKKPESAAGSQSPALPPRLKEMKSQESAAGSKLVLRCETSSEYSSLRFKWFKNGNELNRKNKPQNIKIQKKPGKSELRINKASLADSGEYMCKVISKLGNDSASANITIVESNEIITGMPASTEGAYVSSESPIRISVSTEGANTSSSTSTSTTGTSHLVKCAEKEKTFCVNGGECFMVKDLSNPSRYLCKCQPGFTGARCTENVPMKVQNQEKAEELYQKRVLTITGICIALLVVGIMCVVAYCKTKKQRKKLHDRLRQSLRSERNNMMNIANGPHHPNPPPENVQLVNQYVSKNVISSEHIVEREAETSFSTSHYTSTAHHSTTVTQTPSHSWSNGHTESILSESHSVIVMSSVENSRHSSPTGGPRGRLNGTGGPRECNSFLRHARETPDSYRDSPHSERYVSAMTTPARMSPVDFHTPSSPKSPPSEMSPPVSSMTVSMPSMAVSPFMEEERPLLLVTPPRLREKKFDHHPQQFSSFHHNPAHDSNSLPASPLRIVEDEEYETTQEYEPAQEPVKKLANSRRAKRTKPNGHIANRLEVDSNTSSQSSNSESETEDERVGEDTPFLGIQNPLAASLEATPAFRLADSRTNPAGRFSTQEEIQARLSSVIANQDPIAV
For assay [7], the system named is Neuregulin-1 EGF-like domain. The assay can be described thus: small molecules binding NRG1 EGF domain – biochemical, small-molecule microarray, 635 nm fluorescence, primary screen (AID 1081).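 Note: binding of the protein to compounds printed on small-molecule microarray slides.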 To be noted: higher = more signal.
A short description of assay [8]: FRG1 expression reporter modulators in myotubes – cell-based, C2C12 myotubes, firefly/Renilla luciferase, luminescence, FRG1 inhibition for FSHD, primary screen (AID 1084). To be noted: FRG1 promoter luciferase, higher = more signal, called active from +8 up or from −8 down.
Assay [9] is described as follows: small molecules captured by biotinylated probe aFST – biochemical, small-molecule microarray, fluorescence 635/667, stem cell growth factor project, primary screen (AID 1086).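 Note: score merges 667 nm fluorescence with signal-to-noise of each printed compound spot.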 To be noted: higher = more signal.
Assay [10] is described as follows: binders of probe aHhip on microarray, primary screen, stem cell growth factor project, biochemical, small-molecule microarray, fluorescence 635/667 (AID 1087).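 Note: score merges spot fluorescence at 667nm with spot signal to noise ratio.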 To be noted: higher = more signal.

Neurogenic locus notch homolog protein 2 (Homo sapiens), sequence (Q04721 whole entry, looked up, canonical isoform): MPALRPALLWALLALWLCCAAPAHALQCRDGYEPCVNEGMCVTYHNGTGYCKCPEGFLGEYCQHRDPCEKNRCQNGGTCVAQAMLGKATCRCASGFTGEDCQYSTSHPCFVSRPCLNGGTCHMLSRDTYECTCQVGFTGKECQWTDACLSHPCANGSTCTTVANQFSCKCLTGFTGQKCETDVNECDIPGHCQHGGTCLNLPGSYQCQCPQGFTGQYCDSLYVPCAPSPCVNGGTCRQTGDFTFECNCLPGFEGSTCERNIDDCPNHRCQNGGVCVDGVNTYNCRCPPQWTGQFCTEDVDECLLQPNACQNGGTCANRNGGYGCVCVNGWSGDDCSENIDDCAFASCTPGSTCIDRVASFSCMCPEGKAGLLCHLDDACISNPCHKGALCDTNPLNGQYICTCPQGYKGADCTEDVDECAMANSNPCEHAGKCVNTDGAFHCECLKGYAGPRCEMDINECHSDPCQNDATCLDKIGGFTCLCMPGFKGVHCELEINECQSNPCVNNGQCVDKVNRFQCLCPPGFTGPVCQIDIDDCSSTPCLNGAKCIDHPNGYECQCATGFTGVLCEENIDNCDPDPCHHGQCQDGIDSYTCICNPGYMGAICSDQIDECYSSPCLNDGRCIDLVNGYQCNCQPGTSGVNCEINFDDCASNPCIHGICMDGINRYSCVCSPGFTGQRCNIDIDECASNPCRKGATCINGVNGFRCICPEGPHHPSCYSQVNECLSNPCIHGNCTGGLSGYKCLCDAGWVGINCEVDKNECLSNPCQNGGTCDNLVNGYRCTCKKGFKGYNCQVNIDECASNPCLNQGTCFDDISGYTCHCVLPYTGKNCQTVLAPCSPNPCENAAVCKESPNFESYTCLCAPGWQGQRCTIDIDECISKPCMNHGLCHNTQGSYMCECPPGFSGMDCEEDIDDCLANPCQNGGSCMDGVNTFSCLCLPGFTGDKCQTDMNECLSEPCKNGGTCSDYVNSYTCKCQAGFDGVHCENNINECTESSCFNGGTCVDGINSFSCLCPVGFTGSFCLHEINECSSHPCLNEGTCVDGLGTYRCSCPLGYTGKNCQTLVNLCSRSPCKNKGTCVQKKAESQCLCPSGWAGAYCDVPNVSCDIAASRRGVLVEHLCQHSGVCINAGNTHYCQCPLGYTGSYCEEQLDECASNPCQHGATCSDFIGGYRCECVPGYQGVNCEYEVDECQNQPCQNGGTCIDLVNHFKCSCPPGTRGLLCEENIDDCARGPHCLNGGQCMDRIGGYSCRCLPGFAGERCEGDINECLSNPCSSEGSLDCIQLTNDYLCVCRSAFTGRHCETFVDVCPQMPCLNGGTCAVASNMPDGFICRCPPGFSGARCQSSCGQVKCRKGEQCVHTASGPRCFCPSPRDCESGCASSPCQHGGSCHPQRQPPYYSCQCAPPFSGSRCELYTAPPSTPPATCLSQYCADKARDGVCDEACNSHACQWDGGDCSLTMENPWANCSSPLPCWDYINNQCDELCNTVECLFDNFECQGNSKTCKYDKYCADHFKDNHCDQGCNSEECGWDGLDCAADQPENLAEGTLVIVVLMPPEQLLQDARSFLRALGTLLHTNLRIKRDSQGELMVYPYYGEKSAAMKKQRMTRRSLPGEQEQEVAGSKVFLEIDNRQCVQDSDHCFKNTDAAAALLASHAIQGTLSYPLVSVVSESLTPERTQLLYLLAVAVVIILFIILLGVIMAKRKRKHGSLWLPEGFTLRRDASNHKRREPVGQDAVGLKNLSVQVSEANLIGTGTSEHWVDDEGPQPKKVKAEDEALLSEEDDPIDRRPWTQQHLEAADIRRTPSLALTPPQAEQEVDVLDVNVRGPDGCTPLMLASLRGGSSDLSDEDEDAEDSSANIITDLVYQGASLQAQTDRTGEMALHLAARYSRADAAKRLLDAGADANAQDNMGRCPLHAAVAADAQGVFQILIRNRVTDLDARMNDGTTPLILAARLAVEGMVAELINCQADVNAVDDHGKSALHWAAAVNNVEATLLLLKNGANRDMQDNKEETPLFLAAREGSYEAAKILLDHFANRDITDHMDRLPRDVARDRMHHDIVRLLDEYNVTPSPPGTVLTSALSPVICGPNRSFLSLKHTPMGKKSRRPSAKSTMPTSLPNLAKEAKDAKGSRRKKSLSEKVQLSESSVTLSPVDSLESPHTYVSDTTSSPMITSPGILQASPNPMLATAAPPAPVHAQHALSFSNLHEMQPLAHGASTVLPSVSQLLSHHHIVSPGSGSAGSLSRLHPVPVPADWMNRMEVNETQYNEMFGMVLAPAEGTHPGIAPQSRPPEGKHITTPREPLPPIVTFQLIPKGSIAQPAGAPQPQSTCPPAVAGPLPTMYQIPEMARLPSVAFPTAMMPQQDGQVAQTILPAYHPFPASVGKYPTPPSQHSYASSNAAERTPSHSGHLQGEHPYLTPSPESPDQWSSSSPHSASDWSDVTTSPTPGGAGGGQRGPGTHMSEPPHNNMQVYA

Consider `CCCN1C(=O)[C@@]2(c3ccc([N+](=O)[O-])cc3)CC(=O)N(C3CCCCC3)[C@@H]2c2ccc(CO)cc21`, for which the composite z-score in assay [1] is -0.439; in [2], -0.768; in [3], -0.0131; in assay [4] it was -0.201; in assay [5] it was -0.553; in [6], -0.154. Further, the composite z-score in assay [7] was 1.23; in assay [9], -0.479; in [10] it was 0.137. In assay [8], the z-score was 0.693 (inactive).
As for `C=CCNC(=O)[C@H]1[C@@H]2C(=O)O[C@@H](c3ccccc3)[C@@H](c3ccccc3)N2[C@@H](c2ccc(O)cc2)[C@]12C(=O)Nc1ccc(C#CCC(C(=O)OC)C(=O)OC)cc12`, the composite z-score in assay [1] is -0.102; in assay [2], -0.0975; in assay [3] it was -0.0878; in assay [4] it was 0.0813; in assay [5], 0.136; in assay [6], 0.0652. The values for the composite z-score in assay [7], in assay [9] and in assay [10] were 1.19, 0.0765 and -0.261, respectively. The z-score in assay [8] was -0.32 (inactive).
As for `COCCOC(=O)N1C(=O)[C@@]2(c3cc(C#CCNC(N)=O)ccc31)[C@H](C(=O)N1CCN(c3ncccn3)CC1)[C@H]1C(=O)O[C@H](c3ccccc3)[C@H](c3ccccc3)N1[C@@H]2c1ccc(O)cc1`, the composite z-score is -1.35 in [1]; 0.0122 in assay [2]; -0.282 in assay [3]; -0.129 in [4]; -1.15 in assay [5]; -0.37 in [6]. The composite z-score in assay [7] was -0.475; in [9] it was -0.874; in assay [10], -0.769. Besides, in [8], the z-score was -1.04 (inactive).
For `C=CCNC(=O)[C@@H]1[C@H]2C(=O)O[C@H](c3ccccc3)[C@H](c3ccccc3)N2[C@H](c2ccc(O)cc2)[C@@]12C(=O)Nc1ccc(C#CC3=CCCCC3)cc12`, the composite z-score in [1] is -0.619; in [2], 1.23; in assay [3] it was -0.0639; in [4], 1.1; in assay [5] it was 0.87; in assay [6], 1.15. Moreover, the composite z-score in [7] was 1.06; in [9], -0.17; in assay [10], -0.426. Besides, in assay [8], the z-score is -0.231 (inactive).
As to `C[C@]1(C(=O)NC2CC2)c2ccccc2C(=O)N(Cc2cc(F)cc(C(F)(F)F)c2)[C@H]1c1ccc(CO)cc1`, the composite z-score in assay [1] was -0.364; in assay [2], -0.035; in [3], -0.116; in assay [4] it was -0.636; in assay [5] it was -1.13; in [6], 1.72. Moreover, the composite z-score was 1.37 in [7], -0.527 in [9] and -0.256 in assay [10]. In addition, the z-score in assay [8] was -1.05 (inactive).
With `COc1c(C)cc(-c2cc3c(c(CCc4ccccc4)n2)[Si](C(C)C)(C(C)C)O[C@H]3c2ccccc2)cc1C`, the composite z-score in assay [1] was -0.473; in [2], -0.0939; in assay [3], -0.166; in [4] it was -0.0024; in [5], -0.0773; in [6], -0.133. For the same compound, the composite z-score is -0.0748 in [7], 0.125 in [9] and -0.0296 in assay [10]. Also, the z-score in assay [8] was -0.278 (inactive).
On to `COC(=O)[C@@]1(Cc2ccc(OC)cc2)[C@@H]2[C@@H](CC(=O)[C@H]2CC(=O)C(=O)N(C)C)CN1C(=O)c1ccccc1`, for which the composite z-score in assay [1] was 2.09; in [2] it was 0.496; in [3], 0.81; in assay [4], 1.2; in assay [5], 1.78; in assay [6], 1.69. For the same compound, the composite z-score in assay [7] turned out to be 1.06; in assay [9], 2.67; in assay [10], 0.357. Further, the z-score in assay [8] was -0.224 (inactive).
On to `COCCOC(=O)N1C(=O)[C@@]2(c3cc(C#CCCO)ccc31)[C@H](c1ccc(O)cc1)N1[C@H](c3ccccc3)[C@H](c3ccccc3)OC(=O)[C@H]1[C@@H]2C(=O)NC[C@H](O)c1ccccc1`, for which the composite z-score in assay [1] is -0.0825; in [2], 0.332; in [3] it was -0.0271; in [4] it was 0.589; in [5] it was 0.163; in assay [6], 1.25. The composite z-score in assay [7] is 1.29; in [9], 0.0962; in [10] it was -0.0645. Further, the z-score in [8] is -1.69 (inactive).
Turning to `COc1ccc(NN2C(C(O)c3ccc(F)cc3)C=CC3C(=O)N(C4CCCCC4)C(=O)C32)cc1` (stereo not given), the composite z-score worked out at 0.443 in [1]; 0.0876 in [2]; 0.133 in assay [3]; 0.686 in assay [4]; 1.59 in assay [5]; 1.52 in [6]. The composite z-score was 1.22 in assay [7], 0.688 in assay [9] and -0.0618 in assay [10]. Further, in [8], the z-score was 1.78 (inactive).
Regarding `COC(=O)[C@@]1(Cc2ccc(F)cc2)[C@H]2c3cc(C(=O)N4CCCC4)n(Cc4ccc(C(F)(F)F)nc4)c3C[C@H]2CN1C(=O)c1ccccc1`, the composite z-score is 0.581 in assay [1]; -0.0219 in [2]; 0.16 in assay [3]; 0.0812 in [4]; 1.74 in assay [5]; 2.1 in assay [6]. Moreover, the values for the composite z-score in assay [7], in assay [9] and in assay [10] were 0.92, 2.25 and -0.0799, respectively. Moreover, the z-score in assay [8] was 2 (inactive).
On to `C=CC[C@]1(C(N)=O)N=C(c2ccc(OCCCO)cc2)O[C@H]1c1ccccc1N=[N+]=[N-]`, for which the composite z-score is 0.951 in assay [1]; -0.385 in assay [2]; 0.087 in assay [3]; 0.672 in assay [4]; 0.737 in assay [5]; 1.8 in assay [6]. Further, the values for the composite z-score in assay [7], in assay [9] and in [10] were 1.06, 1.69 and -0.306, respectively. In assay [8], the z-score was 2.63 (inactive).
Take `COc1ccc(CCNC(=O)[C@@]2(C)c3ccccc3C(=O)N(Cc3ccc(OC(F)(F)F)cc3)[C@H]2c2ccc(CO)cc2)cc1`: the composite z-score in [1] was -1.45; in assay [2] it was 0.197; in assay [3], -0.0211; in [4] it was 0.0093; in [5] it was 0.484; in assay [6], 0.41. Besides, the composite z-score in assay [7] was 1.12; in [9], 0.122; in assay [10], -0.679. In addition, the z-score in assay [8] was -4.33 (inactive).
On to `CC(C)N1C(=O)[C@@]2(Cc3ccccc31)c1ccccc1C(=O)N(Cc1ccccc1)[C@H]2c1ccc(CO)cc1`, for which the composite z-score was -0.244 in [1]; -0.164 in [2]; -0.204 in assay [3]; -0.125 in assay [4]; -0.291 in assay [5]; 0.251 in assay [6]. The composite z-score in assay [7] is 0.322; in [9], -0.0754; in assay [10], -0.391. Also, the z-score in assay [8] was -0.0076 (inactive).
As for `COC(=O)[C@@]1(Cc2ccc(F)cc2)[C@H]2c3cc(C(=O)N(C)C)n(Cc4ccc(C(F)(F)F)nc4)c3C[C@H]2CN1C(=O)c1ccccc1`, the composite z-score in [1] is 1.5; in assay [2], 0.474; in assay [3], 0.0642; in assay [4], 0.69; in [5] it was 1.74; in [6] it was 2.03. The composite z-score came out at 1.18 in assay [7], 1.97 in assay [9] and 0.264 in assay [10]. For the same compound, in [8], the z-score was -0.909 (inactive).

Values taken from PubChem BioAssay.
